# Laboratory results as given in PubChem BioAssay AID651821 (The Scripps Research Institute Molecular Screening Center, 2012).
# The whole screen tested about 370,000 compounds, of which about 4,700 (1.3%) were called active.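 How the source made its calls: active means inhibition above the plate cutoff, the mean of all test compounds on that plate plus 3 SD (cut at about 35% in these data); inactive means the rest.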 What follows is part of a selection rich in actives, with near analogues and random picks from the rest.
# Assay: small molecules binding CAG repeat RNA – biochemical, fluorescence, primary screen (AID 651821);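 further: 0% = DMSO alone and 100% = 100 µM mitoxantrone as full dye displacement; higher means more dye released from RNA so lower well fluorescence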
# Details: r(CAG) RNA repeat, TO-PRO-1 dye displacement fluorescence; at 3 µM; active compounds read high
row,Structure (SMILES),inhibition
1,COC(=O)[C@]12C[C@H](CC(=O)NCCCCc3ccccc3)C(=O)N(Cc3ccc4c(c3)OCO4)C1=C[C@H](C(C)(C)C)O[C@@H]2C,9.49% (inactive)
2,CC(=O)Oc1c(C(=O)c2nnc(C)o2)c(=O)n(Cc2ccccc2)c2ccccc12,2.47% (inactive)
3,Cc1cc(O)c(NC(=O)c2ccc(C)c([N+](=O)[O-])c2)cc1C,4.43% (inactive)
4,COC(=O)[C@]12CCCCC=C1N(Cc1ccc(Cl)cc1Cl)C(=O)[C@H](CC(=O)NCc1cccc3ccccc13)C2,12.9% (inactive)
5,COc1cccc(N2CCN(CC(=O)N(C)Cc3ccc(F)cc3)CC2)c1,-1.77% (inactive)
6,O=C(CSc1nnc(-c2cccs2)n1Cc1ccco1)c1ccc2c(c1)OCO2,2.71% (inactive)
7,COc1ccc(OC)c(-n2cc3c(=O)n(C)c(=O)n(C)c3c2)c1,2.65% (inactive)
8,COc1ccccc1C1CC(=O)n2c(nc(-c3ccccc3)c2-c2ccccc2)S1 (configuration not stated),9.44% (inactive)
9,O=C(Nc1cccc(F)c1)N1C2CCC1CC(O)(c1cccnc1)C2 (configuration not stated),-2.98% (inactive)
10,Cc1ccc(OCC(=O)Nc2ccc(C(=O)O)cc2NC(=O)COc2ccc(C)c(C)c2)cc1C,19.4% (inactive)
11,CCC(Oc1ccccc1C)C(=O)Nc1ccc(S(=O)(=O)Nc2cc(C)on2)cc1 (configuration not stated),20.8% (inactive)
12,CCOC(=O)N1C(=O)C[C@](Sc2ccc(C)cc2)(C(=O)OC)[C@H]1c1ccccc1,-2.71% (inactive)
13,COc1ccc(NC(=O)c2cn(-c3ccccc3)nc2SC)cc1,5.53% (inactive)
14,C=CCN1C(=O)[C@@H](CC(=O)NCC2CCCCC2)[C@]2(C(=O)OC)CCCCC=C12,2.39% (inactive)
15,COC(=O)[C@]12C[C@H](CC(=O)NCc3ccc(C)o3)C(=O)N(CCC3=CCCCC3)C1=C[C@H](C(C)(C)C)O[C@@H]2C,0.73% (inactive)
16,CC[C@H](C)[C@H]1CNC(=O)C(=O)N1CC1CCN(CCc2ccc(OC)c(OC)c2)CC1,3.94% (inactive)

row,Structure (SMILES),inhibition
1,Cc1noc(NS(=O)(=O)c2ccc(NC(=O)C34CCC(CC3)C4)cc2)c1C,2.57% (inactive)
2,C[C@@H]1COc2cccc(N3CCCC3)c2S(=O)(=O)N1C,1% (inactive)
3,COc1cccc(CNC(=O)CNS(=O)(=O)c2ccc3nc(C)sc3c2)c1OC,0.91% (inactive)
4,CC(C)[C@H](NC(=O)OCc1ccccc1)C(=O)OCc1ccccc1,-7.02% (inactive)
5,CCC(C)Cn1c(O)cc2nn(-c3nc4ccccc4s3)c(=O)c-2c1C (configuration not stated),56.8% (active)
6,C/C(=N\NC(=O)c1ccc(NS(=O)(=O)c2cccs2)cc1)c1ccc2ccccc2c1,19.2% (inactive)
7,NC(c1ccccc1)c1csc(NC(=O)Nc2cccc(C(F)(F)F)c2)n1 (configuration not stated),42.2% (active)
8,O=C(c1cccnc1)N(c1cc2sc(=O)oc2c2ccccc12)S(=O)(=O)c1ccccc1,80.7% (active)
9,COC(=O)C1CN(CC(C)C)CCS(=O)(=O)N1Cc1ccc(C)cc1 (configuration not stated),2.99% (inactive)
10,COC(=O)Cc1nnn2c1[C@H](C)[C@@H](OC)c1cc(Br)ccc1-2,-0.28% (inactive)
11,O=C(Nc1ccc2c(c1)CCC2)c1cccc(S(=O)(=O)Nc2ccccc2Cl)c1,57.2% (active)
12,COc1cccc(-c2coc3cc4oc(=O)c(CC(=O)O)c(C)c4cc23)c1,46.5% (active)
13,O=C1C2C3C=CC(C3)C2C(=O)N1c1ccc(S(=O)(=O)Nc2nccs2)cc1 (configuration not stated),0.76% (inactive)
14,CCOC(=O)[C@]12CCCC3=C1N(CCC3)C(=O)[C@@H](CC(=O)NCC13CC4CC(CC(C4)C1)C3)C2,-1.58% (inactive)
15,CCOc1cc(/C=C(/C#N)c2ccc(Cl)cc2)cc(Cl)c1OCC(=O)O,16.7% (inactive)
16,O=C(NCc1ccccc1)[C@H]1CCCN1C(=O)[C@H]1CCCN1C(=O)N1CCOCC1,-0.04% (inactive)
